# Bioassay records: PubChem BioAssay, University of Kansas High Throughput Screening Laboratory
# mHTT CaM bind: mHTT-calmodulin interaction abrogation; AID 1671202; inhibition, % at 15 µM; AlphaScreen His-mHTT/GST-CaM binding, luminescence; 190,000 tested, 3.6% active
# Pf apPOL block: Pf-apPOL DNA polymerase inhibition; Recombinant Pf-apPOL, molecular beacon fluorescence, 1.5 h; inhibition, % at 10 µM; 210,000 tested, 0.25% active; AID 1794808
# Numbers stand for hits; n = inactive; x = no result shown. In the library only some 3.6% were active in any assay of this set; here they are far more common. Rule as the data show it: active = inhibition above about 50%; inactive = the rest.
SMILES,mHTT CaM bind,Pf apPOL block
CC(=O)N1CC(CO)C2(CCN(C(=O)C3CCCCC3)CC2)C1 (centres undefined),n,n
Cc1nc(C2CCN(Cc3cccs3)CC2)n[nH]1,n,n
COc1ccc(C2=NN3C(C2)c2cc(Br)ccc2OC32C(=O)Nc3ccccc32)cc1 (centres undefined),100,n
COc1ccc(C(=O)Nc2nc3ccc(C)cc3s2)cc1[N+](=O)[O-],n,n
O=[N+]([O-])c1cc(C(F)(F)F)ccc1N1CCc2ccccc21,95.0,n
Clc1ccccc1-n1ncc2c(NCCCn3ccnc3)ncnc21,n,n
Cc1nc2c(C(=O)NCCc3ccccc3)cnn2c(C)c1Cc1cccc(Cl)c1,78,n
O=[N+]([O-])c1cc(Cc2ccccc2)ccc1O,n,n
CCc1ccc(C2=CC(c3cc(OC)c(OC)c(OC)c3)n3nnnc3N2)cc1 (centres undefined),n,n
C[n+]1ccc(/C=C/c2ccc3c(c2)OCO3)c2ccccc21,n,n
CCOc1ccc(C2=C/C(=C\c3ccccc3OC)C(=O)O2)cc1,n,n
CCC(=O)N(CCC(c1ccc2c(c1)OCO2)c1ccccc1OC)Cc1ccc2c(c1)OCO2 (centres undefined),n,n
O=C1c2ccccc2C(=O)N1CCn1c2ccccc2c2nc3ccccc3nc21,n,x
O=C(Nc1ccccc1F)c1cnc(-c2ccccc2)nc1-c1ccncc1,n,n
C[C@H](c1ccccc1)N1C[C@@H](COCc2ccccc2)Oc2cc(N3CC[C@@H](O)C3)ccc2S1(=O)=O,n,n
CS(=O)(=O)NCCSCc1ccc(Cl)c(Cl)c1,n,n
COc1ccc(-c2cc(-c3cc(OC)ccc3O)[nH]n2)cc1,72.0,n
Cc1ccc(C2CC(c3ccccc3Cl)Nc3nc(N)nn32)cc1 (centres undefined),67,n
O=S(=O)(c1ccccc1)N1CCN(S(=O)(=O)c2ccc(Cl)cc2)CC1,n,n
CCn1c(=O)c([N+](=O)[O-])c(NCCOC)c2ccccc21,n,n
CC(C)C(=O)N1CCN(Cc2c(-c3ccc(Cl)cc3)nc3sccn23)CC1,n,n
O=C(NCc1ccccn1)C(=O)NCC(c1cccs1)N1CCc2ccccc21 (centres undefined),n,n
COc1nn(C)cc1C(=O)Nc1nnc(COc2ccccc2)o1,66,n
CC1(C)Nc2ccccc2-c2c1ssc2=S,n,x
COCc1cc(=O)[nH]c(Sc2c(-c3ccccc3)c3ccccc3[nH]c2=O)n1,n,n
SMILES,mHTT CaM bind,Pf apPOL block
COc1ccc(C2=CC(c3cc(Br)ccc3F)n3nnnc3N2)cc1 (centres undefined),n,n
O=C(Nc1ccccc1Cl)C1CCCN(C(=O)Cc2cccc3ccccc23)C1 (centres undefined),n,n
O=C(Nc1cccc(F)c1)c1cnc(-c2ccc(F)cc2)nc1-c1ccncc1,n,64
COc1cc(C(=O)Nc2ccc(-n3nncc3-c3ccccc3)cc2)cc(OC)c1OC,n,n
O=C1NC(=Nc2ccccc2)S/C1=C/c1ccc(O)c(O)c1,n,n
COc1cc2c(cc1OC)C(C(=O)NCc1cccnc1)C1c3ccccc3CCN1C2=O (centres undefined),n,n
O=S(=O)(Nc1ccc(F)c(Cl)c1)c1ccc2c(c1)OCCCO2,n,n
c1cncc(-c2nc(-c3ccnc(N4CCCC4)c3)no2)c1,n,n
COc1ccc(CNC(=O)c2cc3c(n2C)CCN(Cc2ccccc2)C3)cc1,n,n
CC1=NN(c2ccc(S(N)(=O)=O)cc2)C(=O)/C1=C/c1ccc(-c2ccc([N+](=O)[O-])cc2)o1,n,n
O=C1CN(C(=O)c2ccc(Cl)cc2)C(c2ccc(F)cc2)c2cc(Br)ccc2N1 (centres undefined),56,n
COc1ccc(-c2ccc(CN3C(C(C)C)C(=O)N(Cc4cn(CCC5OCCCO5)nn4)CCS3(=O)=O)cc2)cc1OC (centres undefined),n,n
Cc1[nH]n(-c2ccccc2)c(=O)c1C=Nc1c(C)[nH]n(-c2ccccc2)c1=O,n,n
COC(=O)c1cc2ccccc2oc1=O,n,n
CCCNc1cc(N2CCC(CCC(=O)Nc3ccc4c(c3)OCCO4)CC2)ncn1,n,n
COc1cc(Cl)c(NC(=O)C2CCCN(c3nccc4sccc34)C2)c(OC)c1 (centres undefined),60,n
Cc1ccc(CN2C(=O)/C(=C/C(=O)O)Sc3ccccc32)cc1,60,n
Cn1c(C2CCN(C(=O)C3(c4ccccc4)CC3)C2)nc2ccncc21 (centres undefined),n,n
COC(=O)c1ccc(NS(=O)(=O)c2ccc3[nH]c4c(c3c2)CCCCC4)cc1,68.2,n
Cn1cc(C(=O)N2CCN(c3ccccn3)CC2)c2cccnc21,n,n
COc1ccccc1CNC(=O)c1nc(-c2ccc(C)cc2)n2c1CCCCC2,61.1,n
CC(C)C1(C)N=C(c2ccc3c(c2)OCO3)CC(c2ccccc2O)N1 (centres undefined),64.0,n
COc1cc(CC(=O)N(C)C)c(Cc2cc(OC)c(OC)cc2CC(=O)N(C)C)cc1OC,n,n
O=C1NCC(CN(c2ccccc2)c2ccccc2)O1 (centres undefined),83,n
COc1ccc(C2CC(=O)C=C(Nc3ccc(OC)cc3OC)C2)cc1 (centres undefined),n,n
SMILES,mHTT CaM bind,Pf apPOL block
COc1cc(C=O)cc(Cl)c1OCc1cccc(F)c1,n,n
CNC(=O)c1cc(Nc2nnc(-c3ccc(C)cc3)c3ccccc23)ccc1OC,71.6,n
CC1=NN(c2cccc(F)c2)C(=O)/C1=C/c1ccc(N(C)C)cc1,n,n
O=C(Cc1ccccc1F)N1CCCC(c2ccnc(Nc3ccccc3)n2)C1 (centres undefined),86,n
CCNC(=O)c1nc2cc(C)c(C)cc2n(CC)c1=O,n,n
Cc1cc(/C=C2/C(=O)NC(=O)N(C)C2=O)c(C)n1-c1ccc(F)c(Cl)c1,n,n
O=C(NCc1cccc(F)c1)C1CCN(c2cncnc2N2CCCC2)CC1,n,n
COc1cc2c(cc1OC)C(C(=O)Nc1cc(C)ccn1)C1c3ccccc3CCN1C2=O (centres undefined),69.0,n
O=C(Nc1ccccn1)c1cc(Br)ccc1Cl,n,n
CN(C)c1ccc(Nc2nc(-c3ccc(Cl)c(Cl)c3)cs2)cc1,82,n
O=C(c1ccc(-c2ccccc2)cc1)N1CCN(C(=O)c2cccnc2)CC1,n,n
COc1ccc(C2=NC3(CCCCC3)N(CC(=O)Nc3ccc(Cl)cc3)C2=O)cc1,n,n
Fc1cccc2c1NC(c1ccc(Cl)cc1)C1CC=CC21 (centres undefined),59,n
COc1ccc(OC)c(CCNC(=O)CCC(=O)N2CC3CCCN3c3ccccc32)c1 (centres undefined),52.6,n
Cc1cc(C)cc(C(=O)Nc2c3c(nn2-c2ccccc2C)CSC3)c1,n,n
CCOC(=O)c1ccc(-n2sccc2=O)cc1,x,96
NNc1nc(Nc2ccccc2)nc(N2CCCCC2)n1,99,n
CCCNC(=O)C1CCc2nc(N3CCN(C(=O)C(C)C)CC3)sc2C1 (centres undefined),n,n
COc1cccc(/C=C2\Cc3ccccc3C2=O)c1OC,n,n
COc1ccc(C=Nc2c(-c3ccco3)nc3ccccn23)cc1OC,n,n
O=C(Nc1ccccc1Cl)c1cnc(-c2ccccc2)nc1-c1ccncc1,n,n
COc1cc(OC)c(NC(=O)CSc2nnc(-c3ccco3)c(-c3ccco3)n2)cc1Cl,n,n
O=C(Nc1ccc(C(F)(F)F)cc1)O[C@@H]1C[C@H]2C[C@@H]1[C@H]1CCCCN1C2,73,n
